# PubChem BioAssay AID1508625 (Wald Lab, School of Medicine, Case Western Reserve …, 2021)
# Assay: small molecules boosting NK-mediated OVCAR3 lysis – imaging, primary NK cells, calcein-AM imaging, primary screen (AID 1508625);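 note: compound given to NK cells 16 h before adding targets at 1.5 to 1 ratio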;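 for z-score: more negative robust z means stronger NK killing of tumor cells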
# Conditions: OVCAR3 lysis by primary NK cells, at 5 µM; z-score: measured here: robust Z-score, single-point normalisation
SMILES,z-score,"corrected activity, negative = more killing [%]"
c1ccc(-c2nnc3n2C2(CCCCC2)Cc2ccccc2-3)cc1,0.417,0.806
COc1ccc(N(CC(=O)Nc2c(C)n(C)n(-c3ccccc3)c2=O)S(C)(=O)=O)c(OC)c1,-0.246,-0.645
CC1CCCN(c2ncnc3scc(-c4ccccc4)c23)C1 (stereo not drawn),-0.85,-2.34
O=C(O)c1ccc(S(=O)(=O)c2ccc3c(c2)C(=O)N(CC2CCCO2)C3=O)cc1 (stereo not drawn),0.146,0.388
O=C(Nc1ccc(N2CCN(Cc3ccccc3Cl)CC2)cc1)c1ccco1,0.895,1.61
CCOC(=O)c1c(NC(=O)c2ccccc2F)sc(C(=O)Nc2cccc(Cl)c2)c1C,-0.517,-1.46
COC(=O)c1c(NC(=O)c2cc3ccccc3c(=O)o2)sc2c1CCC(C)C2 (stereo not drawn),-0.344,-0.836
Cc1ccc(S(=O)(=O)NN=Cc2ccc(I)cc2)cc1,-0.82,-2.58
O=C1OC(c2cccc(Cl)c2)=NC1=Cc1ccc(F)cc1,-1.9,-4.47
Cc1cc(C)n(C(=O)c2ccc(S(=O)(=O)N3CCCCCC3)cc2)n1,-1.46,-2.63
Clc1ccc(OCCN2CCc3ccccc3C2)cc1,-1.03,-1.86
O=C(c1ccncc1)N1CCN(CC2CC=CCC2)CC1 (stereo not drawn),-1.39,-3.11
COc1ccc(-n2c(=S)[nH]c3cc(C(=O)NCc4ccc(Cl)cc4)ccc3c2=O)cc1,-0.763,-2.4
Cc1cc(Nc2ncnc3sc4c(c23)CCCC4)ccc1Br,-1.03,-1.91
CCc1ccc(-c2nc3ccccc3c(C(=O)O)c2C)cc1,-1.41,-3.44
Cc1cccn2c(=O)c3cc(C(=O)N(CC(C)C)CC(C)C)sc3nc12,-2.41,-8.5
COCc1cccc(NS(=O)(=O)Cc2ccccc2)c1,0.183,0.328
CCCNS(=O)(=O)c1ccc(F)c(C(=O)Nc2cc(C)ccc2OC)c1,-1.62,-6
COc1cc(NC(=O)C(C)Oc2cccc(Cl)c2)cc(OC)c1 (stereo not drawn),-2.16,-3.89
Cc1ccc(C(=O)Nc2cccc(C(=O)N3CCOCC3)c2)cc1Cl,-0.0182,-0.0326

SMILES,z-score,"corrected activity, negative = more killing [%]"
CCC1CCCCN1C(=O)c1sc2ncn(Cc3ccccc3F)c(=O)c2c1C (stereo not drawn),-1.34,-3.67
CCOC(=O)C1=C(N)OC2=C(C(=O)CC(C)(C)C2)C1c1ccc(O)cc1 (stereo not drawn),-1.28,-4.12
COC(=O)c1cc(NC(=O)c2cc3nc(-c4ccc(Cl)cc4)cc(C(F)(F)F)n3n2)cc(C(=O)OC)c1,-2.54,-8
CCN1CCN(C(=O)c2oc3ccc(S(=O)(=O)N4CCCCCC4)cc3c2C)CC1,-1.6,-6.41
Cc1ccc(-c2cc(C(F)(F)F)n3ncc(C(=O)N4CCC(C)CC4)c3n2)cc1,-1.79,-5.63
COc1cc(C(=O)N2N=C(C3CC3)CC2(O)C(F)(F)F)cc(OC)c1OC (stereo not drawn),-1.41,-3.44
CCCCOc1ccccc1C1NC(=O)NC(C)=C1C(=O)OCC(F)(F)F (stereo not drawn),-1.36,-3.61
Cc1cc(=O)n2[nH]c(C)cc2n1,-0.975,-3.27
CC(=O)Nc1cccc(N=Cc2cc(Cc3ccccc3)cc([N+](=O)[O-])c2O)c1,-0.698,-1.97
CC(C)CCNC(=O)c1c[nH]c2ccc(S(=O)(=O)N3CC(C)CC(C)C3)cc2c1=O (stereo not drawn),-1.21,-3.33
CCOc1cccc(-c2cc(C(=O)O)c3ccccc3n2)c1,-1.76,-4.28
Cc1cccc(OCC(=O)N2CCN(S(C)(=O)=O)CC2)c1,-0.994,-2.23
CCN1CCN(C(=O)C2c3ccccc3C(=O)N(C)C2c2cccs2)CC1 (stereo not drawn),-1.74,-7.01
Cn1c2ccccc2c(=Nc2ccc(Br)cc2)c2ccccc21,-1.48,-4.16
CCOC(=O)C(C)Sc1nc2c([nH]c3ccccc32)c(=O)n1C (stereo not drawn),-0.899,-3.61
Cc1cc(Nc2cccc(C(=O)O)c2)n2ncnc2n1,0.457,1.47
O=C(Oc1ccccc1C(=S)N1CCOCC1)c1ccc([N+](=O)[O-])cc1,1.39,4.47
O=C(Nc1c[nH]c(=O)[nH]c1=O)c1ccc(N2C(=O)C3C4C=CC(C4)C3C2=O)cc1 (stereo not drawn),0.184,0.344
Cc1ccc2c(N)c(C#N)sc2n1,-0.166,-0.436
